About 83,000 compounds went through this panel and 20% of them were active in at least one assay; those are over-represented in the sample as a whole.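 Plates (96-well) were seeded with cells, treated with compound at one concentration, and incubated for 48 hours before percent growth was determined.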 Activity calls are given as the source filed them. The calls were made as follows: active = growth percent below 10; inactive = the rest.
Key:
Assay in all cases: NCI-60 one-dose screen, 48 h (100 = growth as untreated, 0 = no growth, -100 = all killed)
Details in all cases: 10 µM unless noted
NCI-H23 lung = test system: NCI-H23 lung
NCI-H226 lung = test system: NCI-H226 lung
NCI-H322M lung = test system: NCI-H322M lung
HOP-62 NSCLC = test system: HOP-62 NSCLC
NCI-H460 lung = test system: NCI-H460 lung
HOP-92 NSCLC = test system: HOP-92 NSCLC
NCI-H522 lung = test system: NCI-H522 lung
A549/ATCC NSCLC = test system: A549/ATCC NSCLC
786-0 renal = test system: 786-0 renal
COLO 205 colon = test system: COLO 205 colon
DU-145 prostate = test system: DU-145 prostate
K-562 leukemia = test system: K-562 leukemia
MALME-3M melanoma = test system: MALME-3M melanoma
MDA-MB-231 breast = test system: MDA-MB-231 breast
RXF 393 renal = test system: RXF 393 renal
SF-268 CNS = test system: SF-268 CNS
SF-295 CNS = test system: SF-295 CNS
SF-539 CNS = test system: SF-539 CNS
UACC-257 melanoma = test system: UACC-257 melanoma
M14 melanoma = test system: M14 melanoma

Measured: growth

O=C(CSc1nc(-c2ccccc2)[nH]c1S(=O)(=O)c1ccccc1)NC1CC1
inactive: NCI-H23 lung 56.6% | NCI-H226 lung 85.8% | NCI-H322M lung 105% | HOP-62 NSCLC 21.2% | NCI-H460 lung 102% | HOP-92 NSCLC 89.6% | NCI-H522 lung 76.2% | A549/ATCC NSCLC 42.1% | 786-0 renal 94.5% | DU-145 prostate 112% | K-562 leukemia 87.4% | MALME-3M melanoma 103% | MDA-MB-231 breast 90.1% | SF-268 CNS 102% | SF-295 CNS 36.3% | SF-539 CNS 103% | UACC-257 melanoma 87.4% | M14 melanoma 96.4%
active: COLO 205 colon -30.9% | RXF 393 renal 4.36%

C#CCOc1ccc2ncnc(Nc3ccc(NC(=O)CCl)cc3)c2c1
active: NCI-H23 lung -39% | NCI-H460 lung -46.4% | HOP-92 NSCLC -7.62% | NCI-H522 lung -77.9% | 786-0 renal -65.3% | COLO 205 colon -8.04% | K-562 leukemia 0.218% | MALME-3M melanoma -74.5% | MDA-MB-231 breast -0.398% | RXF 393 renal -59.9% | SF-268 CNS -7.47% | SF-539 CNS -81.8% | M14 melanoma 4.03%
inactive: NCI-H226 lung 47.6% | NCI-H322M lung 51.6% | HOP-62 NSCLC 21.4% | A549/ATCC NSCLC 18.7% | DU-145 prostate 18.1% | SF-295 CNS 60.6% | UACC-257 melanoma 38.8%

O=C(Nc1ncc(Cc2ccc(Cl)c(C(F)(F)F)c2)s1)c1ccc2nnsc2c1
inactive: NCI-H23 lung 37.4% | NCI-H226 lung 66.5% | NCI-H322M lung 69.2% | HOP-62 NSCLC 51.5% | NCI-H460 lung 27.2% | HOP-92 NSCLC 64.9% | NCI-H522 lung 38.7% | A549/ATCC NSCLC 40.7% | 786-0 renal 53.2% | DU-145 prostate 53.7% | K-562 leukemia 24.7% | MALME-3M melanoma 48.7% | MDA-MB-231 breast 67.4% | RXF 393 renal 75.6% | SF-268 CNS 50.7% | SF-295 CNS 20% | UACC-257 melanoma 64.9% | M14 melanoma 32.2%
active: SF-539 CNS 5.13%

C=C1C(=O)O[C@H]2[C@H]1CC/C(COC(=O)NCc1ccc(Cn3c(=O)sn(CCI)c3=O)cc1)=C\CC[C@@]1(C)O[C@@H]21
active: HOP-92 NSCLC -19% | NCI-H522 lung -92.8% | COLO 205 colon -24.1% | K-562 leukemia 0.268% | MALME-3M melanoma -49.9% | RXF 393 renal 0.0448%
inactive: NCI-H23 lung 88.5% | NCI-H226 lung 85.7% | NCI-H322M lung 96.4% | HOP-62 NSCLC 114% | NCI-H460 lung 98.1% | A549/ATCC NSCLC 108% | 786-0 renal 59.6% | DU-145 prostate 17.2% | MDA-MB-231 breast 61% | SF-268 CNS 71.7% | SF-295 CNS 106% | SF-539 CNS 78.8% | UACC-257 melanoma 45.9% | M14 melanoma 15.7%

O=Cc1ccc([N+](=O)[O-])s1
inactive: NCI-H23 lung 93.2% | NCI-H226 lung 105% | NCI-H322M lung 98.4% | HOP-62 NSCLC 105% | NCI-H460 lung 106% | HOP-92 NSCLC 103% | NCI-H522 lung 101% | A549/ATCC NSCLC 95.2% | 786-0 renal 108% | DU-145 prostate 110% | K-562 leukemia 75.4% | MALME-3M melanoma 115% | MDA-MB-231 breast 85.2% | RXF 393 renal 123% | SF-268 CNS 96.6% | SF-295 CNS 107% | SF-539 CNS 86.5% | UACC-257 melanoma 97.3% | M14 melanoma 92%

O=C1/C(=C/c2ccccc2Br)COc2ccc(O)c(O)c21
inactive: NCI-H23 lung 46.5% | NCI-H226 lung 86.3% | NCI-H322M lung 33.3% | NCI-H460 lung 14.3% | HOP-92 NSCLC 36.9% | A549/ATCC NSCLC 35.1% | COLO 205 colon 82.2% | DU-145 prostate 13% | RXF 393 renal 10.1% | SF-268 CNS 10.9% | SF-295 CNS 62.9% | UACC-257 melanoma 19.7% | M14 melanoma 31.5%
active: HOP-62 NSCLC -5.9% | NCI-H522 lung -45.2% | 786-0 renal -41.6% | K-562 leukemia 9.73% | MALME-3M melanoma -8.51% | MDA-MB-231 breast 0.858% | SF-539 CNS -25.7%

C#COc1cccc(Nc2ncnc3ncc(NC(=O)CCl)cc23)c1
active: HOP-62 NSCLC -2.06% [6.25 µM] | NCI-H460 lung -5.59% [6.25 µM] | NCI-H522 lung -79.2% [6.25 µM] | 786-0 renal -69.6% [6.25 µM] | DU-145 prostate 8.37% [6.25 µM] | MDA-MB-231 breast -4.91% [6.25 µM] | RXF 393 renal -12.9% [6.25 µM] | SF-268 CNS -6.57% [6.25 µM] | SF-539 CNS 0.882% [6.25 µM]
inactive: NCI-H23 lung 32.9% [6.25 µM] | NCI-H226 lung 43.8% [6.25 µM] | NCI-H322M lung 59.4% [6.25 µM] | HOP-92 NSCLC 59.5% [6.25 µM] | A549/ATCC NSCLC 23% [6.25 µM] | K-562 leukemia 15.3% [6.25 µM] | MALME-3M melanoma 37.1% [6.25 µM] | SF-295 CNS 33.5% [6.25 µM] | UACC-257 melanoma 59.4% [6.25 µM] | M14 melanoma 35.8% [6.25 µM]

C/C(=N/O)c1ccc(F)cc1
inactive: NCI-H23 lung 84% | NCI-H226 lung 91.5% | NCI-H322M lung 111% | HOP-62 NSCLC 92.8% | NCI-H460 lung 36.6% | HOP-92 NSCLC 109% | NCI-H522 lung 55.4% | A549/ATCC NSCLC 103% | 786-0 renal 107% | COLO 205 colon 90.6% | K-562 leukemia 92.7% | MALME-3M melanoma 130% | MDA-MB-231 breast 88% | RXF 393 renal 64.1% | SF-268 CNS 102% | SF-295 CNS 75% | SF-539 CNS 119% | UACC-257 melanoma 95.3% | M14 melanoma 94.9%
active: DU-145 prostate 5.59%
